Assay outcomes deposited in PubChem BioAssay by National Center for Advancing Translational Sciences (NCATS).
IDH1 R132H inh: qHTS for Inhibitors of mutant isocitrate dehydrogenase 1 (IDH1): qHTS. Potency, µM (top dose mostly 76.6 µM), actives largely listed as inhibitors. AID 602179, 2012. IDH1-R132H enzyme, NADPH consumption, diaphorase/resazurin fluorescence. hit rate 0.093% among 390,000. Isocitrate dehydrogenase [NADP] cytoplasmic (Homo sapiens), O75874; also: nearly all actives have a fitted effect of over 65% in size
Target sequence (O75874 whole entry R132H, stated change not applied): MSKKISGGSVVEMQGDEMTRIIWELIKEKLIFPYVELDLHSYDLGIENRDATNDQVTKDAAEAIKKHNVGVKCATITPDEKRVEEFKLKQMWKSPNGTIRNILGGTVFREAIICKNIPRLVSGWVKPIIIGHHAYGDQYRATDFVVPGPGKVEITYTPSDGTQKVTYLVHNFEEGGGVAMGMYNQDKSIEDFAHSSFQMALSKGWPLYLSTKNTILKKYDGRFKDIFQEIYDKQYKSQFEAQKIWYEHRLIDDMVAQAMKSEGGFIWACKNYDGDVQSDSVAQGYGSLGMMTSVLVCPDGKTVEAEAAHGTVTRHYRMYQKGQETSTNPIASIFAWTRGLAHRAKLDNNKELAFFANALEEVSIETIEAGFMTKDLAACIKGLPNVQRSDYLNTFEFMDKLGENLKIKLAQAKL
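IDH1-R132H (0.5 ug/mL) preincubated 30 min with compound, then NADPH (0.016 mM) and alpha-KG (2 mM) added; 80 min at RT, pH 7.5. Remaining NADPH coupled via diaphorase/resazurin to fluorescence (540/590 nm); concentration-response curves normalized to no-enzyme control.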
S2 tox: Viability Counterscreen for Primary qHTS for Inhibitors of ATXN expression | hit rate 0.49% among 400,000 | S2 cells (HEK-293 line with an ATXN2-luciferase reporter) viability, CellTiter-Fluor protease fluorescence, 24 h | AID 651635, 2014 | Potency, µM (series often up to 56.7 µM), actives largely listed as cytotoxic; also: nearly all actives have a fitted effect of over 40% in size
HepG2 viability: qHTS for Inhibitors of TGF-b: Cytotox Counterscreen | HepG2 CAGA-GFP viability, ATP luminescence, 18 h | Potency, µM (top dose mostly 46.1 µM), most hits filed as cytotoxic | hit rate 0.76% among 410,000 | AID 588856, 2011
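CellTiter-Glo luminescence gave cytotoxicity after 18 hours at 37 degrees C. The cells were HepG2 CAGA-GFP in 1% FBS DMEM, stimulated with 500 pg/mL TGF-beta after compound addition. %Activity was normalised to no-cell wells (complete cell-killing) and DMSO (no toxicity), and curves were fitted and classified.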
TGFb SMAD3 inh: qHTS for Inhibitors of TGF-b; Potency, µM (top dose mostly 46.1 µM), actives largely listed as inhibitors; hit rate 1.2% among 410,000; HepG2 CAGA-GFP TGF-b/SMAD3 reporter, GFP fluorescence, 18 h; TGF-beta stimulated, 500 pg/mL final; AID 588855, 2011; also: nearly all actives have a fitted effect of over 65% in size
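Per well, imaged GFP fluorescence of HEPG2 CAGA-GFP cells gives the signal; cells get compound, then TGF-beta (500 pg/mL final), 18 h at 37 degrees C; %Activity versus -TGF-beta and +DMSO controls.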
LDHA block: qHTS assay for inhibitors of human lactate dehydrogenase | hit rate 0.15% among 480,000 | purified LDHA, NADH/diaphorase-resazurin fluorescence; stronger effect = lower value | L-lactate dehydrogenase A chain (Homo sapiens), P00338 | AID 1347041, 2019 | activity change, % (values are at about 110 or 230 µM); in the data active = activity change below about -30%; inconclusive = mostly about -25% to -30%
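Resorufin fluorescence (ex540/em590), read at 0 and 20 min after diaphorase/resazurin addition, reports the NADH left after a 5 min room-temperature reaction of 2 nM human LDH5 with 0.06 mM NADH and 0.2 mM pyruvate.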
ATXN2 expr inh: Primary qHTS for Inhibitors of ATXN expression. HEK-293 ATXN2-luciferase reporter, luminescence, 24 h. Potency, µM (doses to about 57 µM), hits mostly inhibitors. hit rate 0.72% among 360,000; also: nearly all actives have a fitted effect of over 55% in size
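ATXN2-luciferase reporter cells (luciferase flanked by upstream and downstream ATXN2 gene portions) were treated 24 h at 37 °C with compounds at up to 57 uM. SteadyGlo luminescence gave expression; GF-AFC fluorescence gave viability.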
Each line names hits and unclear results; the compound was inactive in the other large screens; ! = a repeat was not active. Most compounds without a hit are left out; they make up all but 2.2% or so of the library. Unless noted, calls follow the shape of the dose curve; as a rule, active = well fitted curve in the direction sought with a large enough effect; inconclusive = small, poorly fitted or top-dose-only effect, or another doubt; inactive = no such curve, though single readings can be large; an effect the other way counts as inactive or inconclusive.

COC(=O)c1ccc(C2NC(c3ccc4c(c3)OCO4)=CC(c3ccccc3O)N2)cc1 (centres undefined)	TGFb SMAD3 inh 11µM (no result: IDH1 R132H inh, S2 tox, ATXN2 expr inh)
O=[N+]([O-])c1ccc2nc(NCCCO)nc(-c3ccccc3)c2c1	TGFb SMAD3 inh inconclusive
CS(=O)(=O)c1nc(-c2ccc(F)cc2)cc(C(F)(F)F)n1	S2 tox inconclusive, HepG2 viability 11.2µM, TGFb SMAD3 inh inconclusive, ATXN2 expr inh inconclusive
C[C@@H]1CN([C@H](C)CO)C(=O)c2c(c3ccccc3n2C)-c2ccccc2CO[C@H]1CN(C)Cc1ccc(C(F)(F)F)cc1	S2 tox 28.2µM, HepG2 viability 20µM, TGFb SMAD3 inh inconclusive, ATXN2 expr inh inconclusive
CC(C)n1cnc2c(Nc3cccc(F)c3)nc(NCCO)nc21	none
CCCc1nc2c(C)cc(Br)cn2c1Cc1ccccc1C(F)(F)F	S2 tox inconclusive, HepG2 viability 10µM, TGFb SMAD3 inh inconclusive, ATXN2 expr inh inconclusive (no result: IDH1 R132H inh)
Cc1[nH]n(-c2ccc(F)cc2)c(=O)c1CCC(=O)Nc1ccc(C#N)cc1	LDHA block -30.2 (no result: IDH1 R132H inh, S2 tox, HepG2 viability, TGFb SMAD3 inh, ATXN2 expr inh)
COc1ccc(N2CCN(C(=O)CSc3nnnn3-c3ccc4c(c3)OCCO4)CC2)cc1	none
Cc1ccc(C)c(NC(=O)CSc2nc3nc(-c4cccs4)cc(C(F)(F)F)c3c(=O)[nH]2)c1	TGFb SMAD3 inh 15.8µM
O=C(NCc1cccs1)c1ccc(CSc2nc3ccncc3n2Cc2ccccc2F)cc1	TGFb SMAD3 inh 8.91µM
C=CCNCC(=O)N1N=C(c2ccc3ccccc3c2)CC1c1ccc(OC)cc1 (centres undefined)	none
Cc1cc(C)cc(NC(=S)NC2CC3CCCC(C2)N3C2CCCC2)c1 (centres undefined)	S2 tox inconclusive
CCOC(=O)c1cccc(NC(=O)Nc2ccc(OCC)cc2)c1	S2 tox inconclusive (no result: ATXN2 expr inh)
COc1cc(OC)c(OC)cc1/C=N/NC(=O)c1ccc(=O)n(C)c1	none
O=C1OC2(O)C3C4C=CC(C4)C3C(=O)N2c2ccccc21 (centres undefined)	none (no result: ATXN2 expr inh)
CCCCN(CC)CCNC(=O)c1cc2c(-c3ccc(Cl)cc3)nn(C)c2s1	HepG2 viability 20µM!, TGFb SMAD3 inh inconclusive, ATXN2 expr inh inconclusive (no result: S2 tox)
CC1(C)SC(=S)N(/N=C/c2ccccc2)C1N(O)C(=O)Nc1ccc([N+](=O)[O-])cc1 (centres undefined)	HepG2 viability 11µM, TGFb SMAD3 inh inconclusive
Cc1cc(NC(=O)CSc2nc3c(C)cccc3cc2C)no1	none
O=C(NCC1CCCO1)c1ccc([N+](=O)[O-])o1 (centres undefined)	S2 tox inconclusive, TGFb SMAD3 inh 12.6µM
CN(C)C(=O)SN(C(=O)c1ccccc1)c1ccccc1	none (no result: IDH1 R132H inh, S2 tox, HepG2 viability, TGFb SMAD3 inh, ATXN2 expr inh)
O=C(Nc1cccnc1)C1=C(c2ccccc2)S(=O)(=O)CCO1	none (no result: IDH1 R132H inh, S2 tox, HepG2 viability, TGFb SMAD3 inh, ATXN2 expr inh)
Oc1cccc2ccc(Nc3ccccn3)nc12	HepG2 viability 5.6µM, TGFb SMAD3 inh inconclusive (no result: S2 tox)
O=[N+]([O-])c1ccc(O)c(C(C#Cc2ccccc2)N2CCOCC2)c1 (centres undefined)	TGFb SMAD3 inh 13µM
Cc1ccccc1Nc1c(-c2ccncc2)nc2ccc(Cl)cn12	IDH1 R132H inh inconclusive, S2 tox inconclusive, HepG2 viability 17.8µM, TGFb SMAD3 inh 15.8µM
